Sampled rows, rich in hits. Any-hit rate of the full collection: about 0.87%.
RGS4 inhibitor: blocks human RGS4-accelerated GTP hydrolysis; actives 0.039% (n = 390,000); Potency, µM (titrated, usually from 114 µM), usual class: inhibitors; P49798; Transcreener GDP fluorescence polarization, RGS4-accelerated GTP hydrolysis; also: nearly all actives have a fitted effect of over 75% in size
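MLSMR compounds (23 nl, pin-transferred) preincubated 10 min at room temperature with a 500nM (2x) first reagent, then RGS4 at 900nM (2x) plus Transcreener GDP mix added; fluorescence polarization (620/688 nm) read before and after 90 min at 30 °C.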
APE1 inh-1: APE1 (human) endonuclease inhibition; actives 0.35% (n = 350,000); recombinant APE1, TAMRA/BHQ-2 abasic DNA cleavage fluorescence; P27695; Potency, µM (highest dose often 65.8 µM), usual class: inhibitors; also: nearly all actives have a fitted effect of over 55% in size
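Substrate: short duplex with […] THF abasic site, 5'-TAMRA and 3'-BHQ-2, 50 nM final. APE1 at 0.75 nM, preincubated 15 min RT with compound. Fluorescence increase from first to third read measured activity.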
TDP1 inh: inhibitors of human tyrosyl-DNA phosphodiesterase TDP1; Q9NUW8; recombinant TDP1, AlphaScreen DNA substrate cleavage; Potency, µM (titrated, usually from 130 µM), most hits filed as inhibitors; actives 0.28% (n = 350,000); AID 485290; also: nearly all actives have a fitted effect of over 40% in size
Target sequence (Q9NUW8 whole entry, looked up): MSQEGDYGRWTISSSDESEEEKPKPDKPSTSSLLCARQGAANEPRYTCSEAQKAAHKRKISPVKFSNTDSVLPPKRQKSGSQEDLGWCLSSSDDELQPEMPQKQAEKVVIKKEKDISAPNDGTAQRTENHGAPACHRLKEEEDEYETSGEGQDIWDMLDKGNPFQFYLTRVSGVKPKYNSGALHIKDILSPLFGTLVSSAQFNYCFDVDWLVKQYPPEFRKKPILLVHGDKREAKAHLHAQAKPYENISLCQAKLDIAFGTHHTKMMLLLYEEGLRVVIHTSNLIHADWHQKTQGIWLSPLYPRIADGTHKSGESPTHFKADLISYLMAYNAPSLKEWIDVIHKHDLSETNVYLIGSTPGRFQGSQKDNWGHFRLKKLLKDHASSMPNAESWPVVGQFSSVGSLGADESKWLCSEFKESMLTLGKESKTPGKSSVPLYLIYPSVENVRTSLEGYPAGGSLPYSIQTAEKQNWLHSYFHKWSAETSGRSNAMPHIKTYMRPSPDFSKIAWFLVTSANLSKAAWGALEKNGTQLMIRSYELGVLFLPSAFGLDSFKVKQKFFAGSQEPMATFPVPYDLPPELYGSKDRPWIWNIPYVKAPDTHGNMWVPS
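E. coli-derived human Tdp1, 1 nM final. Cpd preinc 15 min RT; substrate 15 nM final, 5 min RT; AS bead mix 10 ug/ml final, 10 min RT. Signal loss = tyrosine-FITC cleavage. No-enzyme wells = max signal.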
GCN5L2 inh: inhibitors of human GCN5L2 histone acetyltransferase; Q92830; GCN5L2 HAT assay, ThioGlo1 CoA-SH fluorescence; Potency, µM (top dose mostly 58.9 µM), most hits filed as inhibitors; actives 0.21% (n = 390,000)
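Enzyme at 20nM final was mixed with library compounds for 15 min at room temperature. Peptide H3(1-25) at 75uM, acetyl-CoA at 70uM and ThioGlo1 at 50uM were then added. Plates were read immediately and after 20 min (Ex340nm/Em540nm).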
RECQ1 inh-1: inhibitors of human RECQ1 DNA helicase. RECQ1 DNA unwinding, red fluorescence kinetic read. Potency, µM (series often up to 57.3 µM), hits mostly inhibitors. P46063. actives 0.54% (n = 240,000); also: nearly all actives have a fitted effect of over 30% in size
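RECQ1T1 50 nM; forked duplex (20 bp + 30-nt ss tails) 200 nM, ATP 2 mM final; pH 8.0, 2 mM MgCl2, 2.5 ug/ml poly(dI-dC); 15 min compound preincubation; discontinuous kinetic read over 2 h at RT.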
BLM helicase inh: Bloom syndrome helicase (human) inhibition; actives 0.2% (n = 350,000); P54132; recombinant BLM DNA unwinding, fluorescence dequenching; Potency, µM (series often up to 56.1 µM), hits mostly inhibitors; also: nearly all actives have a fitted effect of over 35% in size
DNA dye displace: DNA dye displacement counter-screen activity. shares compounds with APE1 inh-1. DNA fluorescent dye displacement counterscreen, fluorescence. Potency, µM (titrated, usually from 28.5 µM), hits mostly inhibitors. actives 7% (n = 480);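 also: loss of thiazole orange fluorescence as the dye is displaced from duplex DNA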
Endo IV inh: blocks E. coli endonuclease IV DNA cleavage. AID 2565. E. coli Endo IV, fluorogenic AP-site DNA cleavage. actives 4% (n = 560). Potency, µM (titrated, usually from 27.1 µM), usual class: inhibitors. shares compounds with APE1 inh-1
APE1 inh-2: confirmation of inhibitors of human APE1 endonuclease; actives 44% (n = 750); purified APE1, fluorogenic abasic-site DNA cleavage; AID 2572; shares compounds with APE1 inh-1; Potency, µM (series often up to 57.1 µM), most hits filed as inhibitors; also: nearly all actives have a fitted effect of over 30% in size
APE1 FP inh: displaces DNA from human APE1 in FP assay | APE1 binding to TAMRA-labelled double-stranded DNA, fluorescence polarization displacement | Potency, µM (series often up to 28.5 µM), most hits filed as inhibitors | actives 7% (n = 480) | shares compounds with APE1 inh-1
RECQ1 conf: confirmation of human RECQ1 helicase inhibitors. shares compounds with RECQ1 inh-1. RECQ1 helicase DNA unwinding, fluorescence. Potency, µM (series often up to 229 µM), usual class: inhibitors. actives 28% (n = 610); also: nearly all actives have a fitted effect of over 45% in size
ADP FP counter: ADP displacement flagged in RECQ1 inhibitor counter-screen; Potency, µM (highest dose often 228 µM), hits mostly inhibitors; AID 2711; actives 27% (n = 530); ADP fluorescence polarization displacement counterscreen; shares compounds with RECQ1 inh-1; also: nearly all actives have a fitted effect of over 45% in size
RECQ1 inh-2: RECQ1 helicase inhibition confirmed, round 2 | shares compounds with RECQ1 inh-1 | recombinant RECQ1 DNA unwinding, red fluorescence | Potency, µM (doses to about 119 µM), most hits filed as inhibitors | actives 15% (n = 1,100) | AID 504841; also: nearly all actives have a fitted effect of over 50% in size
Large screens that a line does not name were inactive (follow-up assays come after a bar, where shown); ! = a repeat was not active. Calls follow the shape of the dose curve; as a rule, active = well fitted curve in the direction sought with a large enough effect; inconclusive = small, poorly fitted or top-dose-only effect, or another doubt; inactive = no such curve, though single readings can be large; an effect the other way counts as inactive or inconclusive.

O=C(NN1C(=O)/C(=C/C=C/c2ccco2)SC1=S)c1ccncc1	RGS4 inhibitor inconclusive, APE1 inh-1 4.5µM, RECQ1 inh-1 3.5µM (no result: TDP1 inh) | DNA dye displace inactive | Endo IV inh inactive | APE1 inh-2 4.5µM | APE1 FP inh inconclusive | RECQ1 conf 22µM | ADP FP counter 13µM
O=C(Cc1ccc(Cl)cc1)Nc1ccccc1Sc1ccccc1	none
CC(=O)Nc1ccc2c(COC(=O)CC3Sc4ccccc4NC3=O)cc(=O)oc2c1 (stereo not drawn)	APE1 inh-1 inconclusive, TDP1 inh 20µM, RECQ1 inh-1 inconclusive | APE1 inh-2 35µM | RECQ1 inh-2 inconclusive
Cc1ccc2c(=O)c3ccccc3n(CCCN)c2c1C	APE1 inh-1 4.5µM!, GCN5L2 inh inconclusive, RECQ1 inh-1 32µM! (no result: RGS4 inhibitor) | DNA dye displace 14µM | Endo IV inh inactive | APE1 inh-2 8.9µM | APE1 FP inh inactive | RECQ1 inh-2 18µM
COc1ccc(Cc2nc3ccccc3n2CC(=O)N/N=C/c2ccc(O)cc2)cc1OC	none
CO[C@H]1C=CO[C@@]2(C)Oc3c(C)c(O)c4c(O)c(c5c(nc6cc(C)ccn65)c4c3C2=O)NC(=O)/C(C)=C\C=C[C@H](C)[C@H](O)[C@@H](C)[C@@H](O)[C@@H](C)[C@H](OC(C)=O)[C@@H]1C	none (no result: RGS4 inhibitor, TDP1 inh, GCN5L2 inh, RECQ1 inh-1, BLM helicase inh)
O=C(Nc1nc(-c2ccco2)c(-c2ccco2)s1)C1CC(=O)N(c2ccc3c(c2)OCCO3)C1 (stereo not drawn)	APE1 inh-1 2.5µM, TDP1 inh inconclusive, GCN5L2 inh inconclusive, RECQ1 inh-1 7.9µM, BLM helicase inh 14µM | DNA dye displace 11µM | Endo IV inh inactive | APE1 inh-2 inconclusive | APE1 FP inh inactive | RECQ1 conf 28µM | ADP FP counter 40µM | RECQ1 inh-2 inconclusive
COc1cc(/C=C/[N+](=O)[O-])ccc1OCc1cccc(C(=O)O)c1	RGS4 inhibitor inconclusive, APE1 inh-1 6.3µM, RECQ1 inh-1 20µM, BLM helicase inh inconclusive (no result: TDP1 inh) | DNA dye displace inactive | Endo IV inh inactive | APE1 inh-2 inconclusive | APE1 FP inh inactive | RECQ1 conf inactive | ADP FP counter inconclusive
Cc1cc(C(=O)O)ccc1-n1c(C)cc(/C=C2\SC(=O)NC2=O)c1C	none (no result: RECQ1 inh-1)
COc1cc2c(ccc3cc(OC)c(OC)c(O)c32)cc1O	APE1 inh-1 0.71µM, RECQ1 inh-1 11µM, BLM helicase inh 25µM (no result: TDP1 inh) | DNA dye displace inconclusive | Endo IV inh inconclusive | APE1 inh-2 0.63µM | APE1 FP inh inconclusive | RECQ1 conf 40µM | ADP FP counter 50µM
COC1=C[C@@H](C)C2CC3OC(=O)C[C@H]4C(C)=C(OC)C(=O)C([C@@]2(C)C1=O)[C@@]34C (stereo partly drawn)	none (no result: RGS4 inhibitor, GCN5L2 inh)

Screening data (PubChem)
